Hits are enriched below; roughly 4% of the tested compounds scored in any of these assays.
Rv3671c inh = Rv3671c (M. tuberculosis) protease inhibition; P9WHR9; inhibition, % at 5.96 µM; 320,000 tested, 0.048% active; in the data active = inhibition above about 38%;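 also: extracellular domain of Rv3671c used as enzyme; 0% = enzyme with DMSO and 100% = no enzyme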
Target sequence (P9WHR9 whole entry, looked up, the tested form may be a part): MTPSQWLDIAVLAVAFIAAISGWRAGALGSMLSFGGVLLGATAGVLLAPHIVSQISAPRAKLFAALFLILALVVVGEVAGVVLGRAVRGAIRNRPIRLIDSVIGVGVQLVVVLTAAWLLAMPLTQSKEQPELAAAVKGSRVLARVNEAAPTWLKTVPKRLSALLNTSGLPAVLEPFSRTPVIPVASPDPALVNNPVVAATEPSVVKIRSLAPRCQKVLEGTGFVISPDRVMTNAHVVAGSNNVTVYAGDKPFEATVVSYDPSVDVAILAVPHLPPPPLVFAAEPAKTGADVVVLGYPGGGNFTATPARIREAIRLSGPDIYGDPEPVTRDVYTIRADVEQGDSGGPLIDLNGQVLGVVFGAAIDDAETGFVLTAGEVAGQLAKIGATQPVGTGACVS
Mtb FBA inh = inhibitors of M. tuberculosis fructose-bisphosphate aldolase; P9WQA3; purified M. tuberculosis FBA, fluorescence read-out; inhibition, % at 1 µM; 360,000 tested, 2.3% active; in the data active = inhibition above about 27%;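 also: 0% = vehicle and 100% = reference inhibitor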
Mtb UGM inh = inhibitors of M. tuberculosis UDP-galactopyranose mutase. P9WIQ1. purified UGM, fluorescence polarization probe displacement. inhibition, % at 10 µM. 320,000 tested, 0.06% active. AID 504406; in the data active = inhibition above about 10%, passing the limit was not always enough
Mtb bLac sens = beta-lactam sensitization of Mtb H37Rv | 330,000 tested, 0.27% active | M. tuberculosis H37Rv growth with meropenem, percent inhibition | inhibition, % at 25 µM; call rule not given here;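 also: growth measured after seven days incubation then overnight dye step; 0% = bacteria only wells and 100% = bacteria with antibiotic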
RecA splice inh = inhibitors of M. tuberculosis RecA intein splicing; P9WHJ3; cell-free RecA intein splicing, fluorescence; inhibition, % (concentration not given with the values); 290,000 tested, 0.75% active; AID 2221; in the data active = inhibition above about 30%;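 also: 0% = vehicle wells and 100% = reference inhibitor control wells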
GDH-TPI inh = GDH-TPI coupled enzyme inhibition counter-screen | 360,000 tested, 1.2% active | AID 588335 | inhibition, % at 4.8 µM | GDH-TPI coupled enzyme counterscreen, NADH absorbance; in the data active = inhibition above about 30%;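 also: 0% = DMSO wells and 100% = wells lacking the enzyme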
Starred values were filed as active, the others as inactive.

For CN(C(=O)c1cccc(COc2ccc(Cl)cc2Cl)c1)c1ccccc1 the results were Rv3671c inh -19, Mtb FBA inh 2, Mtb UGM inh -1, Mtb bLac sens 0, RecA splice inh 35* and GDH-TPI inh 2.
Screening COc1cc(F)ccc1-c1csc(C(O)c2ccc(F)c(F)c2)n1 (stereo unspecified) returned Mtb FBA inh -1 and GDH-TPI inh 8.
Screening CC(C)N1CCC(N2CCN(Cc3cc(F)ccc3-n3cccn3)CC2CCO)CC1 (stereo unspecified) returned Rv3671c inh 9, Mtb FBA inh 2, Mtb UGM inh -1, Mtb bLac sens -8, RecA splice inh -3 and GDH-TPI inh 11.
`CC(NC(=O)C1CC(=O)N(c2ccc3c(c2)OCCO3)C1)c1ccccc1` (stereo unspecified) gave Mtb FBA inh 4 and GDH-TPI inh 3.
N#CCCN1CCN(C(=S)c2ccc(-c3ccc(Cl)c(Cl)c3)o2)CC1 was read as Rv3671c inh -20, Mtb FBA inh -2, Mtb UGM inh 2, Mtb bLac sens -19, RecA splice inh 11 and GDH-TPI inh 24.
Screening O=S(=O)(O)c1ccc(N2N=C(c3ccccc3)CC2c2ccccc2)cc1 (stereo unspecified) returned Rv3671c inh 6, Mtb FBA inh active, Mtb UGM inh 3, Mtb bLac sens -6, RecA splice inh -160 and GDH-TPI inh 18.
For CCn1cc(C(=O)N[C@@H](CCSC)C(=O)NC(C)(C)CO)c(=O)c2cc3c(cc21)OCO3 the results were Rv3671c inh -8, Mtb FBA inh 4, Mtb UGM inh 0, Mtb bLac sens -2, RecA splice inh 0 and GDH-TPI inh 5.
Screening COc1ccc(C(=O)NNC(=O)CCc2ccccc2OC)cc1 returned Rv3671c inh -1, Mtb FBA inh -9, Mtb UGM inh 2, Mtb bLac sens 0, RecA splice inh 2 and GDH-TPI inh 4.
`Cc1cccn2c(=O)c3cc(C#N)c(=NC(=O)c4ccccc4)n(Cc4ccco4)c3nc12` gave Rv3671c inh -14, Mtb FBA inh 182*, Mtb UGM inh 3, Mtb bLac sens -8, RecA splice inh -317 and GDH-TPI inh 16.
Screening Cc1nn(CCC(N)=O)c2nc(-c3cccs3)cc(C(F)(F)F)c12 returned Rv3671c inh -1, Mtb FBA inh 153*, Mtb UGM inh -1, Mtb bLac sens 5, RecA splice inh 5 and GDH-TPI inh 31*.
COC(=O)c1ccc(S(=O)(=O)N2CCCCCC2)cc1 was read as Rv3671c inh 4, Mtb FBA inh -5, Mtb UGM inh -1, Mtb bLac sens -6, RecA splice inh -2 and GDH-TPI inh 47*.
CCS(=O)(=O)Nc1ccc(C2=NN(C(=O)c3ccco3)C(c3cccs3)C2)cc1 (stereo unspecified) was read as Rv3671c inh -8, Mtb FBA inh 2, Mtb UGM inh -2, Mtb bLac sens 17, RecA splice inh 0 and GDH-TPI inh 46*.
`COc1ccc2oc3cc(NCCN(C)C)ccc3c(=O)c2c1` gave Mtb FBA inh active.
Cc1c(O)ccc2c(CC(=O)N[C@@H](Cc3ccccc3)C(=O)O)cc(=O)oc12 was read as Mtb FBA inh 165*, Mtb UGM inh 0, Mtb bLac sens 5, RecA splice inh -188 and GDH-TPI inh 15.
For CCNc1nc(Oc2ccc(F)cc2)cc(C(F)(F)F)n1 the results were Rv3671c inh -5, Mtb FBA inh 2, Mtb UGM inh 3, Mtb bLac sens -6, RecA splice inh 2 and GDH-TPI inh -3.
`CN(C)c1ccc(/C=[N+](\[O-])C2SC(=S)N(C)C2(C)C)cc1` (stereo unspecified) gave Rv3671c inh 3, Mtb FBA inh -3, Mtb UGM inh 1, Mtb bLac sens -2, RecA splice inh -7 and GDH-TPI inh 34*.
Screening Cc1ccc(C)c(OCc2ccc(C(=O)Nc3ccc([N+](=O)[O-])cn3)o2)c1 returned Rv3671c inh -4, Mtb FBA inh -5, Mtb UGM inh -2, Mtb bLac sens 3 and GDH-TPI inh 4.
Screening O=C(O)[C@H]1CCCC[C@H]1C(=O)Nc1ccc(S(=O)(=O)N2CCOCC2)cc1 returned Rv3671c inh 6, Mtb FBA inh -1, Mtb UGM inh 1, Mtb bLac sens -8, RecA splice inh -9 and GDH-TPI inh -7.
Cc1nc2ccccc2c2c1C(=O)N(CCC1=CCCCC1)C2=O was read as RecA splice inh 12.
For Cc1ccc(S(=O)(=O)N(CC(=O)NCCSc2ccccn2)c2ccccc2F)cc1 the results were Rv3671c inh 4, Mtb FBA inh 0, Mtb UGM inh -2, Mtb bLac sens 3, RecA splice inh -1 and GDH-TPI inh -9.
`N#Cc1c(N2CCCCC2)nc(N)c2c(N)nc3c(c12)CC(CCl)O3` (stereo unspecified) gave Rv3671c inh -1, Mtb FBA inh 16, Mtb UGM inh 6, Mtb bLac sens 3, RecA splice inh -4 and GDH-TPI inh 7.
Screening OCCNc1nc(Nc2cccc(O)c2)nc2ccccc12 returned Rv3671c inh 6, Mtb FBA inh 1, Mtb UGM inh -2, Mtb bLac sens 0, RecA splice inh 3 and GDH-TPI inh 12.
For Cc1[nH]c2ccccc2c1/C=N/NC(=O)CNC(=O)c1ccc2c(c1)OCCO2 the results were Rv3671c inh 0, Mtb FBA inh 4, Mtb UGM inh -1, Mtb bLac sens 3, RecA splice inh 0 and GDH-TPI inh 32*.
Screening CSc1ccc(CN2CCN(C(=O)Cc3ccccc3)CC2)cc1 returned Rv3671c inh 5, Mtb FBA inh 2, Mtb UGM inh -2, Mtb bLac sens -5, RecA splice inh 0 and GDH-TPI inh 31*.
Cc1ccc2c(c1)C1C=CCC1C(C(=O)O)N2 (stereo unspecified) was read as Rv3671c inh 10, Mtb UGM inh 1, Mtb bLac sens 6 and RecA splice inh 6.
O=[N+]([O-])c1c(Nc2ccccc2O)cc(N2CCOCC2)c2nonc12 was read as Rv3671c inh -4, Mtb FBA inh -15, Mtb UGM inh 0, Mtb bLac sens -4, RecA splice inh 1 and GDH-TPI inh 32*.
CC(C)CCNC(=O)c1cc2c(s1)-c1ccccc1S(=O)(=O)C2 was read as Rv3671c inh -3, Mtb FBA inh 15, Mtb UGM inh 0, Mtb bLac sens 6, RecA splice inh -2 and GDH-TPI inh 32*.
For COc1ccc(C(=O)NC2CCCc3ccccc32)cc1[N+](=O)[O-] (stereo unspecified) the results were Rv3671c inh -3, Mtb FBA inh 6, Mtb UGM inh -1, Mtb bLac sens 7, RecA splice inh 2 and GDH-TPI inh 3.
Cc1c(CC(=O)N2C[C@H]3C[C@@H](C2)c2cccc(=O)n2C3)c(=O)oc2c(C)c(O)ccc12 was read as Rv3671c inh -8, Mtb FBA inh active, Mtb UGM inh 5, Mtb bLac sens -5, RecA splice inh -70 and GDH-TPI inh 11.
Screening Cc1[nH]n(-c2cccc3ccccc23)c(=O)c1C=Nc1ccc2[nH]c(=O)[nH]c2c1 returned Rv3671c inh 15, Mtb FBA inh 0, Mtb UGM inh 3, Mtb bLac sens 3, RecA splice inh -1 and GDH-TPI inh 35*.
Screening O=C(N/C(=C/c1ccc(Cl)cc1)c1nc2ccccc2[nH]1)c1ccco1 returned Rv3671c inh 1, Mtb FBA inh 4, Mtb UGM inh -1, Mtb bLac sens -1, RecA splice inh 3 and GDH-TPI inh 42*.

Screens from PubChem BioAssay.
